According to PubChem BioAssay (Tox21):
Inconclusive results are not listed. Activity calls are given as the source filed them. Calls come from the whole dose curve; as a rule, active = well fitted inhibition curve with a large enough effect in the repeat runs; inconclusive = weak or mixed curves, or effect the other way; inactive = no such curve, though single readings can be large or run the other way.

Assay: qHTS assay to identify small molecule antagonists of the retinoic acid receptor (RAR) signaling pathway (AID 1159552; note: nearly all actives have a fitted effect of over 50% in size)
Details: C3RL4 RARE luciferase reporter, retinol-stimulated, 6 h; series mostly up to 92.4 µM; activity, negative = inhibition: at the top concentration
Text: National Center for Advancing Translational Sciences [NCATS]
NIH Chemical Genomics Center [NCGC]
U.S. Environmental Protection Agency [EPA]
National Institutes of Environmental Health Sciences [NIEHS]
National Toxicology Program [NTP]
U.S. Food and Drug Administration [FDA]
All-trans Retinoic acid (atRA) is the potent natural metabolite of retinol and plays an important role in normal embryonic development and maintenance of cellular phenotype in adult animals. atRA is the activating ligand for the retinoic acid receptors (RARs) which form heterodimers with retinoid X receptors (RXRs) on the retinoic acid response element (RARE). Through activation of the RAR/RXRs nuclear receptors, atRA regulates the transcription of a large number of protein-coding genes and regulatory RNAs. Intracellular levels of atRA are controlled by the retinol signaling pathway (RSP) that regulates the biosynthesis and catabolism of atRA to maintain physiological levels. Chemicals that interfere with the RSP can cause abnormal intracellular levels of atRA and therefore are potential developmental toxicants. To assess compounds for the potential adverse effect on embryonic development through interfering with retinol signaling, a cell-based RARE luciferase reporter gene assay was used. C3RL4 cell line (OARSA/CFSAN/FDA, Laurel, MD) was used to screen Tox21 10K compound library for identifying inhibitors of the RSP.
Tox21 Assay Protocol Summary:
C3RL4 cells were seeded at 1,000/well in 4 uL of assay medium into white solid 1,536-well tissue culture plates (Greiner Bio-One North America Inc. Monroe, NC) using a Multidrop Combi (Thermo Scientific, Waltham, MA) dispenser. After incubation at 37 C and 5% CO2 for an overnight, 23 nL of compounds dissolved in DMSO, positive control or DMSO only were transferred by a Pintool station (Kalypsys, San Diego, CA). One ul of 1 uM (final concentration) of Retinol was added right after the compound addition by using a Flying Reagent Dispenser (FRD) (Aurora Discovery, San Diego, CA). After 6 hr incubation at 37 C and 5% CO2, 5 uL of Amplite Luciferase reagent (AAT Bioquest Inc. Sunnyvale, CA) was added to each assay plate using an FRD. Luminescence was quantified on a ViewLux plate reader (PerkinElmer, Waltham, MA) after 30 min incubation at room temperature.
% is set by controls: 0 for no effect and ±100 for the full control effect.

SMILES	activity, negative = inhibition
NCC1CCC(C(=O)Oc2ccc(CCC(=O)O)cc2)CC1 (stereo not given)	-6.85% [at 42.5 µM] (inactive)
COC(=O)c1ccc(NC(C)=O)cc1OC	5.7% [at 42.5 µM] (inactive)
CCNC(=O)C(C)OC(=O)Nc1ccccc1 (stereo not given)	-0.0981% (inactive)
C/C=C(\C)C=O	-1.53% (inactive)
CC(=O)OCC(=O)[C@@]1(O)CC[C@H]2[C@@H]3CCC4=CC(=O)C=C[C@]4(C)[C@H]3[C@@H](O)C[C@@]21C	-5.75% [at 42.5 µM] (inactive)
CCCCS	-4.73% (inactive)
Cc1ccc2cccnc2c1	6.7% (inactive)
NC(=O)CC[C@@H](N)C(=O)O	3.21% [at 42.5 µM] (inactive)
CC(C)(O)CCCC1=CCC(C=O)CC1 (stereo not given)	45.1% (inactive)
CCCC(=O)OC	9.88% (inactive)
CCC(C)SSC(C)CC (stereo not given)	1.16% (inactive)
O=S(=O)(O)c1cc(I)c(O)c2ncccc12	-6.92% [at 42.5 µM] (inactive)
CCCc1ccc(O)c(OC)c1	-7.86% (inactive)
CCCC(=O)C(CC)Sc1ccoc1C (stereo not given)	-10.2% (inactive)
CCc1ncc(C)[nH]1	15.3% (inactive)
C=CCN(CC=C)CC=C	-3.99% (inactive)
O=S(=O)(O)c1ccc(Cl)cc1	3.13% (inactive)
CC(=O)O[C@@H]1CC2C3CCc4cc(OC(=O)c5ccccc5)ccc4C3CCC2(C)[C@H]1OC(C)=O (stereo not given in full)	2.59% [at 42.5 µM] (inactive)
CCCc1ncc(C(=O)O)s1	-7.71% [at 42.5 µM] (inactive)
CCOc1ccccc1OCCN[C@H](C)Cc1ccc(OC)c(S(N)(=O)=O)c1	-0.52% [at 42.5 µM] (inactive)

SMILES	activity, negative = inhibition
CCCCCCCOC(C)=O	19.8% (inactive)
CCCCNCC	37.4% (inactive)
Cc1cc(O)c(Cl)cc1C	10.5% (inactive)
Cc1nc2ccc(Cl)cc2[nH]1	7.18% (inactive)
C=COCCCCO	-12.4% (inactive)
CC/C=C\CCCCCCCCCCOC(C)=O	-6.45% (inactive)
O=C1c2ccccc2C(=O)N1CO	1.3% (inactive)
CC[C@@]1(c2ccccc2)NC(=O)N(C)C1=O	3.65% [at 42.5 µM] (inactive)
O=c1[nH]c(=O)c2cn[nH]c2[nH]1	9.14% (inactive)
O=C1Nc2ccccc2C1=O	2.86% (inactive)
Nc1nc(Cl)cc(Cl)n1	33.1% (inactive)
CCCCCCCCCCCBr	-8.03% [at 42.5 µM] (inactive)
CC(=O)Oc1ccc(C(C)=O)cc1	-16% (inactive)
CO/N=C(\C(=O)O)c1csc(NC(=O)CCl)n1	-0.241% [at 42.5 µM] (inactive)
Clc1cc(Cl)c(Cl)c(Cl)c1Cl	-0.289% (inactive)
C=CCON/C(CCC)=C1\C(=O)CC(C)(C)C(C(=O)OC)=C1O	0.707% (inactive)
C/C=C(\C)C(=O)OC/C=C(\C)CCC=C(C)C	-11.6% (inactive)
O=Cc1ccccc1S(=O)(=O)O	-2.8% (inactive)
O=C[C@@H](O)[C@H](O)[C@H](O)CO	-8.31% (inactive)
CCCCCCCCC1CO1 (stereo not given)	9.52% (inactive)
